# Source: PubChem BioAssay (Tox21)
# Values joined by “and” are separate entries in the source; they are usually repeats but may differ in a detail not shown here. Identical values can stand only once. Inconclusive results are not listed. A call without a number means that no potency is given here. Active and inactive are the calls of the source. Unless noted, calls follow the shape of the dose curve; as a rule, active = well fitted curve in the direction sought with a large enough effect in the repeat runs; inconclusive = weak or mixed curves; inactive = flat fitted curve, though single readings scatter.
# Tested on: not listed separately
# Test: qHTS assay to test for compound auto fluorescence at 535 nm (green) in HepG2 cell free culture (AID 720686)
# Conditions: Cell-free medium, green autofluorescence 485/535 nm; series mostly up to 91.3 µM
# Tags tell the direction and shape of the fitted curve or compound fluorescence and quenching.
row,SMILES,outcome
1,Cc1ccc([N+](=O)[O-])cc1N,inactive
2,O=C(NCC1CCCCN1)c1cc(OCC(F)(F)F)ccc1OCC(F)(F)F (stereo not given),inactive
3,CC1(C)[C@@H](O[C@H]2O[C@H](C(=O)O)[C@@H](O)[C@H](O)[C@H]2O[C@@H]2O[C@H](C(=O)O)[C@@H](O)[C@H](O)[C@H]2O)CC[C@]2(C)[C@H]3C(=O)C=C4[C@@H]5C[C@@](C)(C(=O)O)CC[C@]5(C)CC[C@@]4(C)[C@]3(C)CC[C@@H]12,inactive
4,C1CCCNCC1,inactive
5,COc1c2ccoc2cc2oc(=O)ccc12,inactive
6,CC(=O)Nc1ccc(CC(=O)O)cc1,inactive
7,CCCCCCC(=O)O,inactive
8,CC(=O)OC(C)(C)C1CC=C(C)CC1 (stereo not given),inactive
9,Cc1ccccc1C=O,inactive
10,NC(=O)NC(N)=O,inactive
11,Cc1cc(CC(=O)O)n(C)c1C(=O)c1ccc(Cl)cc1,inactive
12,Nc1nc(N)c2nc(-c3ccccc3)c(N)nc2n1,inactive
13,Clc1cccc(Cl)c1NC1=NCCN1,inactive
14,O=C(O)C1=NN(c2ccc(S(=O)(=O)O)cc2)C(=O)C1,inactive
15,N[C@@H](Cc1cc(I)c(Oc2ccc(O)c(I)c2)c(I)c1)C(=O)O,inactive
16,CCCCCCCCCCCCCC(=O)O,inactive
17,O=C1CCCCCCCCCCC1,inactive
18,COCN(COC)c1nc(N(COC)COC)nc(N(COC)COC)n1,inactive
19,Cc1nnc(NS(=O)(=O)c2ccc(N)cc2)s1,inactive
20,C[n+]1ccn(CCO)c1,inactive
21,NC(N)=S,inactive
22,Cc1ccc(C(C)C)cc1,inactive
23,CCn1cc(C(=O)O)c(=O)c2cc3c(cc21)OCO3,inactive
24,CC(=O)CC(=O)N(C)C,inactive
25,CCCCC(CC)COC(=O)c1ccc(C(=O)OCC(CC)CCCC)cc1 (stereo not given),inactive
26,Cc1cc(C)c(O)c(C)c1,inactive
27,CC(C)c1ccc(C(C)C)cc1,inactive
28,Oc1ccc(Cc2ccccc2O)cc1,inactive
29,OCC(O)CS (stereo not given),inactive

# Tested on: not listed separately
# Test: qHTS assay to test for compound auto fluorescence at 460 nm (blue) in HepG2 cells (AID 720687); also: potency is read from the fitted curve at half-maximal effect
# Conditions: autofluorescence 405/460 nm, 1 h; series mostly up to 91.3 µM
# Method in brief: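 HepG2 cells in MEM with 10% FBS, attached overnight at 37 C, were exposed to compound or DMSO for 1 hr at 37 C, 5% CO2. Blue fluorescence was read at 405/460 nm, with triamterene as reference fluorophore.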
row,SMILES,Potency
1,CC(C)(C)NC[C@H](O)COc1nsnc1N1CCOCC1,inactive
2,Cc1ccc([N+](=O)[O-])cc1N,inactive
3,CC(C)=CCC/C(C)=C/C=O,inactive
4,O=C(NCC1CCCCN1)c1cc(OCC(F)(F)F)ccc1OCC(F)(F)F (stereo not given),inactive
5,CC1(C)[C@@H](O[C@H]2O[C@H](C(=O)O)[C@@H](O)[C@H](O)[C@H]2O[C@@H]2O[C@H](C(=O)O)[C@@H](O)[C@H](O)[C@H]2O)CC[C@]2(C)[C@H]3C(=O)C=C4[C@@H]5C[C@@](C)(C(=O)O)CC[C@]5(C)CC[C@@]4(C)[C@]3(C)CC[C@@H]12,inactive
6,C1CCCNCC1,inactive
7,COc1c2ccoc2cc2oc(=O)ccc12,inactive
8,CC(=O)Nc1ccc(CC(=O)O)cc1,inactive
9,CCCCCCC(=O)O,inactive
10,CC(=O)OC(C)(C)C1CC=C(C)CC1 (stereo not given),inactive
11,Cc1ccccc1C=O,inactive
12,NC(=O)NC(N)=O,inactive
13,Cc1cc(CC(=O)O)n(C)c1C(=O)c1ccc(Cl)cc1,inactive
14,C[Si](C)(C)N[Si](C)(C)C,inactive
15,COc1ccc2cc3[n+](cc2c1OC)CCc1cc2c(cc1-3)OCO2,inactive
16,Nc1nc(N)c2nc(-c3ccccc3)c(N)nc2n1,12.6 µM [fluorescent] (active) and 39.8 µM [fluorescent] (active)
17,Clc1cccc(Cl)c1NC1=NCCN1,inactive
18,O=C(O)C1=NN(c2ccc(S(=O)(=O)O)cc2)C(=O)C1,inactive
19,N[C@@H](Cc1cc(I)c(Oc2ccc(O)c(I)c2)c(I)c1)C(=O)O,inactive

row,SMILES,Potency
1,C=C(CC(=O)O)C(=O)O,inactive
2,Cc1ccccc1Cl,inactive
3,CCCCCCCCCCCCCC(=O)O,inactive
4,O=C1CCCCCCCCCCC1,inactive
5,COCN(COC)c1nc(N(COC)COC)nc(N(COC)COC)n1,inactive
6,Cc1nnc(NS(=O)(=O)c2ccc(N)cc2)s1,inactive
7,C[n+]1ccn(CCO)c1,inactive
8,NC(N)=S,inactive
9,CCCCCCCCC(=O)O,inactive
10,OC1CCCCC1,inactive
11,Cc1ccc(C(C)C)cc1,inactive
12,CCn1cc(C(=O)O)c(=O)c2cc3c(cc21)OCO3,inactive
13,CC(=O)CC(=O)N(C)C,inactive
14,CCCCC(CC)COC(=O)c1ccc(C(=O)OCC(CC)CCCC)cc1 (stereo not given),inactive
15,Cc1cc(C)c(O)c(C)c1,inactive
16,CC(C)c1ccc(C(C)C)cc1,inactive
17,Oc1ccc(Cc2ccccc2O)cc1,inactive
18,OCC(O)CS (stereo not given),inactive
19,Cc1ccncc1,inactive

# Biological target: Glucocorticoid receptor (Homo sapiens) (UniProt P04150)
# Test: qHTS assay to identify small molecule agonists of the glucocorticoid receptor (GR) signaling pathway (AID 720691; active = well fitted activation curve with a large enough effect in the signal ratio in the repeat runs, not every such curve was filed as active; the % refers to the signal ratio)
# Conditions: GR-bla HeLa, beta-lactamase reporter ratio, 18 h; series mostly up to 62.4 µM
# Method in brief: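 Agonist-mode qHTS in HeLa cells stably expressing a glucocorticoid-response-element beta-lactamase reporter. Fluorescence intensity read with FRET substrate (2 h, room temperature) after 18 h compound treatment at 37 C.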
# Sequence of Glucocorticoid receptor (Homo sapiens) (P04150 whole entry, looked up): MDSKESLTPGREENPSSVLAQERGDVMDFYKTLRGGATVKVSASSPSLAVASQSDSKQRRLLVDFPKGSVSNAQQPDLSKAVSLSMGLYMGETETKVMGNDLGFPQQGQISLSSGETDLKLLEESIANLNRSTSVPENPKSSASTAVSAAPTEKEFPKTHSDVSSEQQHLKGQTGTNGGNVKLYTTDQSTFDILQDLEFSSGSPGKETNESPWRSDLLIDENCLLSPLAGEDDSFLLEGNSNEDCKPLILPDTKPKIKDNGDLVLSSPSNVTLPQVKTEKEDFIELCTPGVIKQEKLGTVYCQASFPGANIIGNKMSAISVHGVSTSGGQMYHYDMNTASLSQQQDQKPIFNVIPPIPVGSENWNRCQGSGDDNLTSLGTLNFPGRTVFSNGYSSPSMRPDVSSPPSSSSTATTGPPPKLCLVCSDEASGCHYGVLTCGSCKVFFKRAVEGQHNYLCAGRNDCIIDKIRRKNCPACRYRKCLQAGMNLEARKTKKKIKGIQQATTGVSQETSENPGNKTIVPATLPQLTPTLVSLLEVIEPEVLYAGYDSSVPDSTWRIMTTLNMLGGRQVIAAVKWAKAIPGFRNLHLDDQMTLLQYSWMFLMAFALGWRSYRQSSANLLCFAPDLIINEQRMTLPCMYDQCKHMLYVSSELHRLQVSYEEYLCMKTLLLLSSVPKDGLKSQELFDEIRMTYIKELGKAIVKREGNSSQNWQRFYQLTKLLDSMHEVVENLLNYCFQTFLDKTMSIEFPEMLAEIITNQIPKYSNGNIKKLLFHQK
row,SMILES,outcome
1,CC(C)(C)NC[C@H](O)COc1nsnc1N1CCOCC1,inactive
2,CC(C)=CCC/C(C)=C/C=O,inactive
3,C1CCCNCC1,inactive
4,COc1c2ccoc2cc2oc(=O)ccc12,inactive
5,Cc1ccccc1C=O,inactive
6,Cc1cc(CC(=O)O)n(C)c1C(=O)c1ccc(Cl)cc1,inactive
7,COc1ccc2cc3[n+](cc2c1OC)CCc1cc2c(cc1-3)OCO2,inactive
8,Clc1cccc(Cl)c1NC1=NCCN1,inactive
9,C=C(CC(=O)O)C(=O)O,inactive
10,O=C1CCCCCCCCCCC1,inactive
11,COCN(COC)c1nc(N(COC)COC)nc(N(COC)COC)n1,inactive
12,CCCCCCCCC(=O)O,inactive
13,OC1CCCCC1,inactive
14,Cc1ccc(C(C)C)cc1,inactive
15,Cc1cc(C)c(O)c(C)c1,inactive
16,CC(C)c1ccc(C(C)C)cc1,inactive
17,OCC(O)CS (stereo not given),inactive
18,Cc1ccncc1,inactive
